# Reference: PubChem BioAssay AID488841 (Sanford-Burnham Center for Chemical Genomics, 2010)
# In all, about 1,400 compounds went through this assay and about 380 (27%) were called active.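 Rule for the calls: active = mean inhibition above 50% across duplicate retests at 10 µM; inactive = the rest.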 Some of the results follow.
# Assay: yeast NALP1 reporter signal suppression – S. cerevisiae, luminescence, single concentration, NALP1 inhibitor project, confirmation (AID 488841);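 note: plate controls were DMSO in galactose medium for no effect and cells in plain SD medium for full effect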
# Details: S. cerevisiae NALP1/ASC/Caspase-1 reporter, beta-gal luminescence; at 10 µM; active compounds read high
row,Structure (SMILES),inhibition
1,CC1CCN(CCOc2ccc(Cl)c(Cl)c2)CC1,43.7% (inactive)
2,Cc1ccc(CSCCNC(=O)CSCc2ccc([N+](=O)[O-])cc2)cc1,59.9% (active)
3,O=C1/C(=C/c2cccnc2)SC(=S)N1C1CCS(=O)(=O)C1 (centres undefined),44.6% (inactive)
4,CCN(C(=O)c1ccco1)c1nnc(-c2ccc(OC)cc2)s1,38% (inactive)
5,CCOc1cccc(N2C(=O)CC(N3CCN(c4ccc(S(=O)(=O)CC)cc4)CC3)C2=O)c1 (centres undefined),30.9% (inactive)
6,Cc1ccc(N2C(=O)c3ccc(C(=O)O)cc3C2=O)cc1C,28.4% (inactive)
7,COc1cc(C)ccc1OCCOCCOc1ccc([N+](=O)[O-])cc1,53.3% (active)
8,O=C(Nc1cccc(F)c1)c1ccc(CSc2ccccc2)o1,37.8% (inactive)
9,Cc1cc(Cl)c(OCCCN2CCCCC2)c(Br)c1,33.4% (inactive)
10,CCc1ccc(NCc2nc(-c3ccccc3)no2)cc1,46.7% (inactive)
11,COc1cc2nc(Cl)nc(N3CCN(C)CC3)c2cc1OC,39.5% (inactive)
12,Cc1cc(C(=O)COC(=O)c2ccc[nH]c2=O)c(C)n1-c1ccccc1,58.6% (active)
13,Clc1ccc(C2=NNC(=NCc3ccc4c(c3)OCO4)SC2)cc1,27.9% (inactive)
14,Cc1ccc(C(C[N+](=O)[O-])c2c(C)[nH]n(-c3ccccc3)c2=O)cc1 (centres undefined),78.1% (active)
15,C/C(=C(\C#N)C(=O)NCc1ccccc1)N(C)C,33.3% (inactive)
16,O=C(O)Cn1nc(-c2ccccc2)oc1=O,27.4% (inactive)
17,O=C(CCSCc1cccc(Cl)c1)NCCc1ccccc1,45.4% (inactive)
18,CC(=O)c1ccc(NC(=O)Nc2ccc(Cl)cc2)cc1,53.4% (active)
19,O=C1c2ccccc2-c2cccc(NS(=O)(=O)c3ccc(C(F)(F)F)cc3)c21,23.4% (inactive)
20,COC(=O)/C=C/C(=O)N1CCN(c2cccc(Cl)c2)CC1,54.7% (active)
21,Cc1ccc(-c2csc3ncnc(Oc4cccc5ccc(C)nc45)c23)cc1,19.6% (inactive)
22,Cc1cccc(C(=O)NNC(=O)CN2C(=O)c3ccccc3C2=O)c1,24.9% (inactive)

row,Structure (SMILES),inhibition
1,COc1ccc(N2C(=O)C(Cl)=C(Nc3c(C)n(C)n(-c4ccccc4)c3=O)C2=O)cc1,36.8% (inactive)
2,O=C1C2C3C=CC(C2C(=O)N1CCCO)C1C2C(=O)N(CCCO)C(=O)C2C31 (centres undefined),17.4% (inactive)
3,Cc1cccc(N2C(=O)CC(Sc3ccccc3C(=O)O)C2=O)c1 (centres undefined),42.5% (inactive)
4,Cn1c(=O)c([N+](=O)[O-])c(-n2cnc3ccccc32)c2ccccc21,37% (inactive)
5,O=C(CCN1C(=O)c2ccccc2C1=O)N1CCN(C2c3ccccc3-c3ccccc32)CC1,18.4% (inactive)
6,C/C(=N/N=C1\SCC(=O)N1c1ccccc1)c1ccc(C)cc1,28.1% (inactive)
7,COc1cccc(C2c3c(-c4ccccc4O)n[nH]c3C(=O)N2Cc2ccco2)c1 (centres undefined),29.4% (inactive)
8,CCOC(=O)c1ccccc1NC(=O)COc1cc(=O)n(CC)c2ccccc12,8% (inactive)
9,Cc1ccn2cc(-c3ccc(NC(=O)c4ccco4)cc3)nc2c1,82.7% (active)
10,CCOC(=O)c1sc(NC(=O)Nc2cccc(Cl)c2)cc1C,5.75% (inactive)
11,N#Cc1cccc(N=Cc2c(O)ccc3ccccc23)c1,24.8% (inactive)
12,CCN1CCN(C(=O)N[C@@H](C(=O)N[C@@H]2C(=O)N3[C@@H]2SC(C)(C)[C@@H]3C(=O)O)c2ccccc2)C(=O)C1=O,45.5% (inactive)
13,CC(C)Cn1c(CN(Cc2ccccc2)Cc2ccccc2)nc2c1c(=O)n(C)c(=O)n2C,35.5% (inactive)
14,CCN(CCO)Cc1csc2ccc(Br)cc12,41% (inactive)
15,Cc1ccc(S(=O)(=O)c2nc(Nc3ccccc3)sc2Cl)cc1,55.3% (active)
16,Cc1ccc(C(=O)/C=C/c2ccc3c(c2)OCO3)o1,23.9% (inactive)
17,COc1ccc(C2NCCc3c2[nH]c2ccccc32)cc1CSc1nc2ccccc2s1 (centres undefined),45.4% (inactive)
18,CC1=NNC(=O)/C1=C\c1cn(-c2ccccc2)nc1-c1cccs1,62.4% (active)
19,C#CCN(C)CCCOc1ccc(Cl)cc1Cl,55.1% (active)
20,COC(=O)CSC1=C(C#N)C(=O)NC(c2ccccc2)S1 (centres undefined),28.1% (inactive)
21,CCOC(=O)c1c(-c2cccs2)csc1NC(=O)C(C)(C)C,26.2% (inactive)
22,Cn1c(N)c(C(=O)COC(=O)C2(c3ccc(Cl)cc3)CCCC2)c(=O)n(C)c1=O,28.2% (inactive)

row,Structure (SMILES),inhibition
1,CC(C)(C)c1ccc(/C=C/C(=O)c2ccc(NC3=NCCCS3)cc2)cc1,43.9% (inactive)
2,COc1ccc2c(c1)C1=NN(/C(C)=C/C(C)=O)C(c3cccc(F)c3)C1CC2 (centres undefined),42.1% (inactive)
3,Cc1ccc(-c2nc3cnccn3c2Nc2c(C)cccc2C)o1,58.9% (active)
4,COc1ccc(NCc2ccc([N+](=O)[O-])s2)cc1,14.8% (inactive)
5,Clc1ccc2c(N/N=C/c3ccccc3Br)ccnc2c1,39% (inactive)
6,CCCOc1ccccc1NC(=O)/C=C/C(N)=O,71.2% (active)
7,O=C(NCCCN1CCc2ccccc2C1)Nc1ccc(Br)cc1,25.1% (inactive)
8,Cc1ccc(OCc2nc(-c3ccc(Cl)cc3)n[nH]2)cc1,66.9% (active)
9,O=C(Nc1ccc(F)cc1)c1cccnc1N1CCCCC1,34.8% (inactive)
10,Cc1ccccc1N=C/C=C1\N(C)c2ccccc2C1(C)C,31.9% (inactive)
11,Cn1nnc(NC(=O)/C=C/c2ccco2)n1,35% (inactive)
12,COc1ccc(CNCC(O)(c2ccccc2)c2ccc(Cl)cc2)cc1 (centres undefined),57.9% (active)
13,O=c1c2c(C(F)(F)F)cc(C(F)(F)F)nc2[nH]n1-c1ccccc1,37.9% (inactive)
14,CC(C)C(=O)Nc1ccc(Nc2ccccc2)cc1,58.4% (active)
15,COc1ccccc1C(=O)Nc1ccc(OCc2nnc3c4ccccc4c(C)nn23)cc1,36.5% (inactive)
16,CCOC(=O)c1c(C)n(C)c2ccc(OC)c(NC(=O)CN3CCN(C4CCCCC4)CC3)c12,23.2% (inactive)
17,CC1CCCCN1C(=S)NCCc1ccccc1 (centres undefined),47.7% (inactive)
18,O=C(/C=C/c1ccccc1)/C=C/c1ccccc1,47.8% (inactive)
19,CCn1c(SCC(=O)Nc2ccc3c(c2)OCO3)nnc1-c1cnccn1,36.9% (inactive)
20,CCN1CCN(C(=S)Nc2ccc(Cl)c(Cl)c2)CC1,37% (inactive)
